Laboratory results published in PubChem BioAssay (NCI).
About 79,000 compounds went through this panel and 15% of them were active in at least one assay; those are over-represented in the sample as a whole. Unmarked numbers belong to inactive results. Calls of active or inactive are those of the source. No stated cut-off is given here; in the data, active means growth inhibition above about 70%; inactive means the rest. Where a SMILES comes first, the peptide text is derived from it. The star is where a group is joined. Trt = c1ccc(C(c2ccccc2)(c2ccccc2)*)cc1; Cbz = O=C(OCc1ccccc1)*

Experiments:
[1] = NCI Yeast Anticancer Drug Screen. Data for the rad50 strain (AID 155);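 further: 0% = growth of vehicle-only cultures of the same strain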; conditions: S. cerevisiae rad50 strain growth inhibition, stronger effect = higher value
In short: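 Yeast carrying a defined DNA repair defect were exposed to test compounds, and growth was compared with vehicle-treated controls to give percent inhibition.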

[2] = NCI Yeast Anticancer Drug Screen. Data for the mec2-1 strain (AID 157); conditions: S. cerevisiae mec2-1 strain, stronger effect = higher value
In short: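 Yeast mec2-1 mutant treated with compound. Readout: growth inhibition vs vehicle controls.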

[3] = NCI Yeast Anticancer Drug Screen. Data for the sgs1 mgt1 strain (AID 161);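 further: 0% = growth of cultures given vehicle only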; conditions: S. cerevisiae sgs1 mgt1 strain, stronger effect = higher value
In short: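 Mutant yeast exposed to compound; growth scored against vehicle-only wells.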

[4] = NCI Yeast Anticancer Drug Screen. Data for the cln2 rad14 strain (AID 165);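 further: 0% = growth equal to vehicle treated cultures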; conditions: S. cerevisiae cln2 rad14 strain, stronger effect = higher value
In short: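 cln2 rad14 yeast strain; compound exposure; growth inhibition read vs vehicle controls.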

[5] = NCI Yeast Anticancer Drug Screen. Data for the bub3 strain (AID 167); conditions: S. cerevisiae bub3 mutant strain, stronger effect = higher value
In short: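 Compounds were applied to a genetically altered yeast strain carrying a cell-cycle control defect. Growth inhibition was scored against vehicle-treated controls.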

[6] = NCI Yeast Anticancer Drug Screen. Data for the mlh1 rad18 strain (AID 175); conditions: S. cerevisiae mlh1 rad18 strain growth inhibition, stronger effect = higher value
In short: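 Yeast w/ defined DNA-repair lesions; compound exposure; growth vs vehicle controls → % inhibition.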

[7] = at 5.0 µM (retest, dose inferred, filed as 0.5)
[8] = at 50.0 µM (retest, dose inferred, filed as 5.0)

SMILES | growth inhibition [1, 7] | growth inhibition [1, 8] | growth inhibition ([1]; at 50.0 µM) | growth inhibition [2, 7] | growth inhibition [2, 8] | growth inhibition ([2]; at 50.0 µM) | growth inhibition [3, 7] | growth inhibition [3, 8] | growth inhibition ([3]; at 50.0 µM) | growth inhibition [4, 7] | growth inhibition [4, 8] | growth inhibition ([4]; at 50.0 µM) | growth inhibition [5, 7] | growth inhibition [5, 8] | growth inhibition ([5]; at 50.0 µM) | growth inhibition [6, 7] | growth inhibition [6, 8] | growth inhibition ([6]; at 50.0 µM)
O=C(c1ccc(Br)cc1)C1OC12C(=O)Nc1ccccc12 (configuration not stated) | 46% | 99% (active) | 99.7% (active) | 99% (active) | 99% (active) | 99.7% (active) | 84% (active) | 100% (active) | 99.7% (active) | 49% | 99% (active) | 99.1% (active) | 99% (active) | 99% (active) | 99.6% (active) | 99% (active) | 99% (active) | 99.5% (active)
CCCC(=O)c1ccc(OC)cc1 | 0% | 28% | 41.9% | 1% | 70% (active) | -11.3% | 0% | 13% | 14.9% | 1% | 10% | 17.6% | -6% | 98% (active) | 20.9% | -1% | 61% | 6.25%
CCOC(=O)CCC(NC(=O)C(CSC(c1ccccc1)(c1ccccc1)c1ccccc1)NC(=O)OCc1ccccc1)C(=O)NC(CCC(=O)OCC)C(=O)NC(CCC(=O)OCC)C(=O)NC(CCC(=O)OCC)C(=O)NC(CSC(c1ccccc1)(c1ccccc1)c1ccccc1)C(=O)OC (configuration not stated) (Cbz-C(Trt)E(OEt)E(OEt)E(OEt)E(OEt)C(Trt)-OMe; configuration not given here) | 1% | 67% | 74.2% (active) | -7% | 63% | 75.8% (active) | -1% | 61% | 68% | 7% | 70% (active) | 82.3% (active) | -4% | 58% | 72.2% (active) | 2% | 73% (active) | 75.6% (active)
O=C(Cn1nnc2ccccc21)N1CCN(c2ccccc2)CC1 | -2% | 3% | 32.8% | 4% | 3% | 33.8% | -1% | 5% | -2.35% | -6% | 3% | 43.8% | -1% | 1% | 14.9% | -3% | 3% | -7.75%
Cc1ccc(-c2c(N)[n+]([O-])c3ccccc3[n+]2[O-])cc1 | 34% | 95% (active) | 99.3% (active) | 32% | 99% (active) | 99.3% (active) | 47% | 100% (active) | 99.2% (active) | 46% | 98% (active) | 98.3% (active) | 54% | 99% (active) | 99.2% (active) | 81% (active) | 99% (active) | 99% (active)
Oc1cc(O)cc(O)c1 | 10% | 76% (active) | 15.7% | -2% | 18% | -4.05% | 0% | 19% | 12.3% | 5% | 17% | 7.85% | -4% | 6% | 69% | -5% | 16% | 23.3%
O=[N+]([O-])c1ccc(NS(=O)(=O)c2ccccc2)c(NS(=O)(=O)c2ccccc2)c1 | 15% | 75% (active) | 81.5% (active) | 14% | 76% (active) | 73.4% (active) | 20% | 81% (active) | 83.2% (active) | 27% | 32% | 82.1% (active) | 6% | 43% | 80.1% (active) | 11% | 90% (active) | 71.7% (active)
c1ccc(C2=NC(=c3ccc(=C4N=C(c5ccccc5)C(c5ccccc5)=N4)cc3)N=C2c2ccccc2)cc1 | 3% | 44% | 86.6% (active) | 3% | 17% | 65.6% | -2% | 48% | 59.9% | 7% | 5% | 29.6% | 3% | 8% | 51.3% | 1% | 19% | 93.7% (active)
CCOC(=O)CC[P+](Cc1ccccc1)(c1ccccc1)c1ccccc1 | -32% | 14% | 64.9% | 0% | 0% | -1.5% | 2% | 3% | 12.7% | 4% | -2% | -15.4% | 1% | 4% | 18.4% | 7% | 21% | 11%
CC12C=C3CC(OC(=O)c4ccccc4)CCC3(O1)c1ccccc12 (configuration not stated) | 2% | 69% | 84.8% (active) | -1% | 77% (active) | 91.5% (active) | 1% | 80% (active) | 90.1% (active) | 3% | 2% | 10.1% | 4% | 76% (active) | 79.3% (active) | 1% | 76% (active) | 76% (active)
COC(=O)c1ccc(C)cc1CC1Cc2cc(C)ccc2C1=O (configuration not stated) | 5% | 54% | 36.1% | -21% | 56% | 56.1% | -31% | 68% | 73.9% (active) | 21% | 53% | 71.8% (active) | -34% | 49% | 64.2% | -12% | 85% (active) | 70.7% (active)
O=[N+]([O-])CC(O)c1ccccc1Cl (configuration not stated) | 90% (active) | 98% (active) | 99.3% (active) | 5% | 99% (active) | 99.7% (active) | -15% | 99% (active) | 99.5% (active) | -4% | 98% (active) | 98.7% (active) | 16% | 98% (active) | 99.4% (active) | 30% | 99% (active) | 99.2% (active)
CS(=O)(=O)n1c(C(O)c2ccccc2)nc2ccccc21 (configuration not stated) | -4% | 4% | 8.95% | 10% | -1% | 17.8% | 2% | 8% | 3.1% | -82% | -1% | 27.8% | 5% | 38% | 5.6% | 0% | 1% | 14.2%
COC(=O)C(=Cc1c[nH]c2ccccc12)C(=O)OC | -12% | 0% | 11.6% | 4% | 2% | 30.3% | -1% | -6% | 4.55% | -1% | -4% | 16.3% | -3% | 2% | 10.6% | -18% | -17% | 10.8%
C1=C(c2ccccc2)[P+](c2ccccc2)(c2ccccc2)C=C(c2ccccc2)[P+]1(c1ccccc1)c1ccccc1 | 87% (active) | 98% (active) | 99.3% (active) | 89% (active) | 99% (active) | 99.7% (active) | 89% (active) | 99% (active) | 99.2% (active) | 44% | 98% (active) | 98.2% (active) | 83% (active) | 99% (active) | 99.2% (active) | 83% (active) | 99% (active) | 99.2% (active)
CNc1c(C(=O)Nc2ccccc2)c(=O)n(C)c(=O)n1C | 99% (active) | 99% (active) | 62.9% | 100% (active) | 99% (active) | 81% (active) | 99% (active) | 99% (active) | 32.8% | 99% (active) | 99% (active) | 2.3% | 99% (active) | 99% (active) | 90.8% (active) | 99% (active) | 99% (active) | 74.5% (active)
CC1CCC2(OC1)OC1CC3C4CCC5CC(OC6OC(COC7OC(CO)C(O)C(O)C7O)C(OC7OC(C)C(O)C(O)C7O)C(O)C6OC6OC(CO)C(O)C(O)C6O)CCC5(C)C4CCC3(C)C1C2C (configuration not stated) | 0% | 99% (active) | 99.2% (active) | -1% | 100% (active) | 99.8% (active) | 16% | 97% (active) | 99.8% (active) | -2% | 99% (active) | 99.5% (active) | 15% | 100% (active) | 99.6% (active) | 2% | 100% (active) | 99.7% (active)
COc1cc(-c2nn3c(=O)n(-c4ccc(Cl)cc4)c(=O)nc3s2)cc(OC)c1OC | 6% | -2% | 30.8% | 0% | 18% | -0.6% | 1% | 4% | 20.9% | 7% | -7% | 24% | 1% | 17% | 3.3% | -2% | 3% | 2.35%
OC12C3C4CC5C(C4[C@@H]1Br)C2[C@@](O)(c1c(F)c(F)c(F)c(F)c1F)C53 (some centres not stated) | 8% | 21% | 27.2% | 3% | 8% | 11.6% | 3% | 3% | 27.6% | 3% | 12% | 22.2% | 8% | 54% | 79.3% (active) | 8% | 35% | 73.7% (active)
